The results in this text go back to the OligoGym collection.

Holding throughout (assay): pooled miR-30 sensor sort-seq; sequence = guide strand
Common to all, as to details: shRNA

The target of test [1] is EFCAB6.
For test [2], the target named is EDDM3B.
Test [3] concerns the target ECH1.
Test [4] concerns the target EDF1.
For test [5], the target named is EEF1B2.
For test [6], the target named is EHD3.
The target of test [7] is EIF3M.
The target of test [8] is EMP1.
The target of test [9] is ENAM.
Test [10] has as its target EMILIN2.
Note: reference of the scale not given here.

As to TATATCGAAATTCTTCTCTTGT, the sensor-assay potency score (higher = more potent) in [1] was 0.825.
Sequence TTGCTCTGTACAAGCAGTGTGC came in with a sensor-assay potency score (higher = more potent) in test [2] of -0.53.
Regarding AAGGCTAATACTGAGTCCCGGG, the sensor-assay potency score (higher = more potent) in [3] was determined as 0.193.
Turning to TATGCTATCAACATACCCGTCC, in test [2], the sensor-assay potency score (higher = more potent) was determined as 0.462.
Still for that read-out and setting: for TTTCGGAAGCGATCCATCCAGT the value was -0.761.
As for TTGCGCAGCACCGTCACCGTGT, in [4], the sensor-assay potency score (higher = more potent) is -0.348.
Same read-out and setting: for TTTGACAGCAGGAATGGGCTGG the value was 0.46.
In [3], TTCTGCGCAGACGTCACACGAA yielded a sensor-assay potency score (higher = more potent) of -0.688.
In test [4], TTTCCAATGTCCTTTCCCCGGA displayed a sensor-assay potency score (higher = more potent) of -0.772.
Sequence TTGTGCAGAGGAGCCAGTGAGG yielded a sensor-assay potency score (higher = more potent) in [3] of -1.37.
For the sequence TATCTGTTCCAACTTTATCATC, the sensor-assay potency score (higher = more potent) in test [5] is -1.68.
On to ATATGCTCGATTTTGTACCATG, for which, in test [2], the sensor-assay potency score (higher = more potent) was -1.24.
With TCTTGGTAATAGAATGTTGTTT, the sensor-assay potency score (higher = more potent) in test [4] is -1.13.
On to TCGAAGAGCAGAATGATGCGGT, for which the sensor-assay potency score (higher = more potent) in [6] worked out at 0.407.
In test [6], TAGAAGATCTCGTCGTACATGG gave a sensor-assay potency score (higher = more potent) of -0.19.
For the sequence TTAACAACTGCAGTCTCAGAGA, the sensor-assay potency score (higher = more potent) in test [7] is -0.725.
Same read-out and setting: for TAAAGTAGTCTTAAAAGGGTGT the value was 0.205.
The sequence TCACTGGCATATGACAGGCTGT gave a sensor-assay potency score (higher = more potent) in [8] of -1.18.
Regarding TTATTTGTTCTTTTGGACCCAG, in test [9], the sensor-assay potency score (higher = more potent) was determined as 0.0187.
In [8], ATTCGCATAATGACTAGTGTAG gave a sensor-assay potency score (higher = more potent) of -0.191.
On the same count and under the same terms, the figure for TAGCATAATAACAGTAGCGATG is -1.5.
Regarding TTTCTGATCAACAAGCTGCTTC, the sensor-assay potency score (higher = more potent) in [10] was found to be 0.352.
With TACTGATGCATCTACCGTATTG, the sensor-assay potency score (higher = more potent) in test [8] is -1.81.
In [8], TACCGTATTGGAAACCAACCAG registered a sensor-assay potency score (higher = more potent) of -0.163.
In turn, AATGGTGCTAACAAATAGCATA registered a sensor-assay potency score (higher = more potent) in [8] of -1.39.
Turning to ATAGCCGTGGTGATACTGCGTT, the sensor-assay potency score (higher = more potent) in test [8] is -0.125.
With TAGTGTAGATGGACACCCCCAC, the sensor-assay potency score (higher = more potent) in test [8] is -0.261.
On the same count and under the same terms, for TAGCCGTGGTGATACTGCGTTC the value was -1.37.
Sequence TTGAACTTTGTCCTTCAGGTGG came in with a sensor-assay potency score (higher = more potent) in test [10] of -0.378.
On to TACTGTTGAGAGTTTCTCCAGG, for which, in [9], the sensor-assay potency score (higher = more potent) turned out to be 0.393.
